In PubChem BioAssay (NCATS):
Results filed as inconclusive are left out. Values without a mark were called inactive. The source made the active and inactive calls. Calls come from the whole dose curve; as a rule, active = well fitted inhibition curve with a large enough effect; inconclusive = small, poorly fitted or top-dose-only effect; inactive = flat fitted curve, though single readings scatter. Where a SMILES comes first, the peptide text is derived from it. [ ]: non-standard residue; d: D form. PhLac = O=C(O)[CH](O)Cc1ccccc1; NMeV = CN[CH](C(=O)O)C(C)C

assay: P-glycoprotein substrates identified in KB-8-5-11 adenocarcinoma cell line, qHTS therapeutic library screen (AID 1346987); settings: KB-8-5-11 (P-gp overexpressing) viability, CellTiter-Glo, 72 h; series mostly up to 44.5 µM; activity change, negative = cytotoxicity: at the top concentration; note: nearly all actives have a fitted effect of over 65% in size
Method in brief: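 P-gp-mediated resistance screen: KB-8-5-11 cells treated 72 h with compounds in dose-response. CellTiter-Glo viability.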
% is set by controls: 0 for no effect and ±100 for the full control effect; potency is the fitted concentration of half-maximal effect.

Compound | activity change, negative = cytotoxicity | outcome | Potency
CC1(C)O[C@@H]2C[C@H]3[C@@H]4CCC5=CC(=O)C=C[C@]5(C)[C@H]4[C@@H](O)C[C@]3(C)[C@]2(C(=O)CO)O1 | -2.59% | – | –
NC(=O)[C@H]1CCCCc2c1[nH]c1ccc(Cl)cc21 | 8.12% [at 17.3 µM] | – | –
CC(C)[C@H]1CCC(CO)=C[C@@H]1/C=C(\CO)C(=O)O | 8.69% | – | –
CC(=O)OC1C=C(C(=O)O)C2(CO)CCC(C)C(C)(CCc3ccoc3)C2C1 (stereo not given) | – | inactive [at 17.3 µM] | –
C=C/C=C/[C@@H]1OC[C@H](/C=C/C=C/C)[C@H]1O | – | inactive [at 93.4 µM] | –
C=C1[C@H]2CC[C@]3(O)[C@@](CC[C@@H]4[C@](C)(C(=O)O)CCC[C@]43C)(C2)[C@H]1OC(=O)/C(C)=C\C | – | inactive [at 17.3 µM] | –
COc1cc(C2c3cc(O)c(OC)cc3CC(CO)C2CO)ccc1O (stereo not given) | -3.72% | – | –
CCCOc1ccn2c(C(C)=O)cc(-c3ccccc3S(C)(=O)=O)c2c1 | -7.43% | – | –
Cc1cc(C)cc(NC(=O)Cc2ccc(OC(C)(C)C(=O)O)cc2)c1 | 4.1% | – | –
Nc1ccn([C@@H]2C(F)=C(CO)[C@@H](O)[C@H]2O)c(=O)n1 | – | – | 10.3 µM (active)
CC1=C2C3OC(=O)C(C)C3(O)CCC2(C)CCC1=O (stereo not given) | 0.656% | – | –
CC(C)(O)CNc1nc(Nc2ccnc(C(F)(F)F)c2)nc(-c2cccc(C(F)(F)F)n2)n1 | -17.9% [at 17.3 µM] | – | –
C/C1=C\C[C@H](O[C@@H]2O[C@H](CO)[C@@H](O)[C@H](O)[C@H]2O)/C(C)=C/[C@H]2OC(=O)[C@H](C)[C@@H]2CC1 | 9.61% [at 17.3 µM] | – | –
Cc1ccc(C(=O)Nc2ccc(Oc3cc4cnn(C)c4cc3-c3cn[nH]c3)c(F)c2)c(=O)n1-c1ccc(F)cc1 | – | – | 4.61 µM (active)
CC(C)NC[C@H](O)COc1ccc(CCOCC2CC2)cc1 | 6.59% | – | –
CC1CCC2C(C(=O)O)=CC3C(O)C(C)(C)CC123 (stereo not given) | – | inactive | –
CC1(C)O[C@@]2(C)CC[C@@H]1C[C@@H]2OC1OC(CO)C(O)C(O)C1O (stereo not given in full) | 5.01% | – | –
C=C(C)[C@H]1C[C@@H](O)C(=C)CC[C@@H](O)C(=C)[C@@H](O)C1 | 6.62% | – | –

Compound | activity change, negative = cytotoxicity | outcome | Potency
O=C(O)c1cnn(-c2nc3cc(OC(F)(F)F)c(Cl)cc3[nH]2)c1 | – | inactive | –
CO/N=C(/C(=O)N[C@@H]1C(=O)N2C(C(=O)O)=C(CSC(=O)c3ccco3)CS[C@H]12)c1csc(N)n1 | – | – | inactive
COc1cc(/C=C/C(=O)OC2[C@H](O)CC(O)(C(=O)O)C[C@H]2O)ccc1O (stereo not given in full) | – | inactive | –
CNC(=O)c1ccc2cc([C@@]3(O)CCn4cncc43)ccc2c1 | – | inactive | –
CC(C)C(C(=O)N1CCCC1C(=O)O)N(C)C(=O)C(O)Cc1ccccc1 (stereo not given) (H-[PhLac]-[NMeV]-Pro-OH; configuration not given here) | 1.1% | – | –
CC(O)CO (stereo not given) | -2.08% | – | –
COc1ccccc1-n1c(SCC(=O)Nc2nc3ccc(C)cc3s2)nc2c(c1=O)SCC2 | -3.59% [at 17.3 µM] | – | –
COc1cc(/C=C/C(=O)OC2CC(C)=C(C(=O)O)/C2=C/CO[C@@H]2O[C@H](CO)[C@@H](O)[C@H](O)[C@H]2O)ccc1O (stereo not given in full) | – | inactive [at 17.3 µM] | –
C=C[C@H]1[C@H](O[C@@H]2O[C@H](CO)[C@@H](O)[C@H](O)[C@H]2O)OC=C(C(=O)OC)[C@H]1C[C@@H]1N[C@H](C(=O)O)Cc2c1[nH]c1ccccc21 | -2.55% [at 17.3 µM] | – | –
CCCCS(=O)(=O)Nc1ncnc(OCCOc2ncc(Br)cn2)c1-c1ccc(Br)cc1 | 9.86% | – | –
CCN(c1cc(C#CCN2CCOCC2)cc(C(=O)NCc2c(C)cc(C)[nH]c2=O)c1C)C1CCC(N(C)CCOC)CC1 (stereo not given) | – | inactive | –
C/C=C(\C)C(=O)O[C@H]1[C@H](O)[C@]2(COC(C)=O)[C@H](O)C[C@]3(C)C(=CCC4[C@@]5(C)CC[C@H](O[C@@H]6O[C@H](C(=O)O)[C@@H](O[C@@H]7O[C@H](CO)[C@@H](O)[C@H](O)[C@H]7O)[C@H](O)[C@H]6O[C@@H]6O[C@H](CO)[C@@H](O)[C@H](O)[C@H]6O)[C@](C)(CO)C5CC[C@]43C)[C@@H]2CC1(C)C (stereo not given in full) | 3.98% [at 9.29 µM] | – | –
CC(=O)O[C@H]1[C@H](C)[C@@H](O)[C@H]2[C@@H]1C=C(C(=O)O)[C@H]1C[C@@H]3[C@H]([C@H]21)[C@H]1C(=O)O[C@@H]2CC[C@@]3(C)O[C@]1(O)[C@@H]2C | 8.35% [at 17.3 µM] | – | –
O=C1C(=O)c2ncccc2-c2cccnc21 | – | – | 1.16 µM (active)
CC1=C(/C=C/C(C)=C/C=C/C(C)=C/CO)C(C)(C)CCC1 | -0.811% | – | –
CC(=O)c1c(O)cc2c(c1C)C(=O)CC(O)C2 (stereo not given) | – | inactive | –
CC(C)=CCc1ccc(Oc2c(O)cc(C)cc2CO)c(C(=O)O)c1O | – | inactive | –
